These results are taken from PubChem BioAssay (NCATS).

The subject of one experiment is CRL-7250. The experiment in a line: Cytotoxic Profiling of Annotated Libraries Using Quantitative High-Throughput Screening (AID 1296008). For max response: % is set by controls: 0 for no effect and ±100 for the full control effect. Note: nearly all actives have a fitted effect of over 60% in size. Note: potency is the fitted concentration of half-maximal effect. Conditions: Five cell lines viability, CellTiter-Glo ATP luminescence, 48-72 h; max response: stronger effect = lower value. In a few lines:
(§1)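 Cytotoxicity was measured as CellTiter-Glo ATP luminescence, read after 10 min at room temperature. Compound treatment of the cells lasted 48 or 72 hr at 37 degrees Celsius in a qHTS format.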
(In ATP-based viability assays light output follows the ATP content of the culture.)

In experiment [1] the test system is HaCat. The experiment is described as above. Conditions: Five cell lines viability, CellTiter-Glo ATP luminescence, 48-72 h; max response: stronger effect = lower value. In a few lines: as §1
Another experiment deals with KB-3-1. The experiment is described as above. Conditions: Five cell lines viability, CellTiter-Glo ATP luminescence, 48-72 h; max response: stronger effect = lower value. The procedure, abridged: as §1
Experiment [2] relates to NIH3T3. Described as above. The note with it: Five cell lines viability, CellTiter-Glo ATP luminescence, 48-72 h; max response: stronger effect = lower value. In a few lines: as §1
A further experiment concerns MCC-13. The experiment in a line: qHTS assay to identify novel small-molecules to repurpose for Merkel cell carcinoma treatment (AID 1296009). Note: nearly all actives have a fitted effect of over 60% in size. Note: potency is the fitted concentration of half-maximal effect. The note with it: MCC and control cell lines, CellTiter-Glo viability, 72 h; series mostly up to 46 µM. In a few lines:
(§2)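 Cell viability measured by CellTiter-Glo following 72 hr compound treatment at 37 degree celsius, with NPC and MIPE libraries tested in 8- and 11-point concentration series.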

The next experiment relates to MCC-26. Described as above. Conditions: MCC and control cell lines, CellTiter-Glo viability, 72 h; series mostly up to 46 µM. The procedure, abridged:
as §2

The next experiment relates to MKL-1. The experiment is described as above. The note with it: MCC and control cell lines, CellTiter-Glo viability, 72 h; series mostly up to 46 µM. In a few lines: as §2
Another experiment has as its system MKL-2. The description is as above. Conditions: MCC and control cell lines, CellTiter-Glo viability, 72 h; series mostly up to 46 µM. In a few lines: as §2
The next experiment concerns WaGa. Described as above. The note with it: MCC and control cell lines, CellTiter-Glo viability, 72 h; series mostly up to 46 µM. The procedure, abridged: as §2
In another experiment the test system is UISO. The experiment is described as above. The note with it: MCC and control cell lines, CellTiter-Glo viability, 72 h; series mostly up to 46 µM. In a few lines: as §2
Experiment [3] relates to HACAT. Described as above. Conditions: MCC and control cell lines, CellTiter-Glo viability, 72 h; at 44.8 µM (top of the series) unless noted. The procedure, abridged: as §2
Another experiment has as its system C33A. The experiment can be described thus: Primary qHTS to identify gynecologic anti-cancer compounds using libraries of approved drugs and bioactive compounds (AID 1345084). Note: nearly all actives have a fitted effect of over 55% in size. Note: potency is the fitted concentration of half-maximal effect. Conditions: Gynecologic cancer cell panel viability, ATPlite luminescence, 48 h; series mostly up to 57.5 µM. The procedure, abridged: (§3)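 48 h compound exposure at 37 C, 5% CO2; five-point qHTS. ATPlite luminescence readout of cell ATP.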

A further experiment concerns CAOV3. The experiment is described as above. The note with it: Gynecologic cancer cell panel viability, ATPlite luminescence, 48 h; series mostly up to 57.5 µM. The procedure, abridged: as §3
The test system of the next experiment is CASKI. Described as above. The note with it: Gynecologic cancer cell panel viability, ATPlite luminescence, 48 h; series mostly up to 57.5 µM. The procedure, abridged:
as §3

A further experiment deals with TAB113. The experiment can be described thus: qHTS profiling for inhibitors of Plasmodium falciparum proliferation (AID 504749). The note with it: P. falciparum in erythrocytes, SYBR Green DNA, 72 h; series mostly up to 28.7 µM. In a few lines:
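In a 72 h erythrocytic culture (37 C, humidified, 5% CO2) at 2.5% hematocrit and 0.3% starting parasitemia, compounds were tested; SYBR Green I in detergent lysis buffer stained parasite DNA overnight.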
On the technique in general: Quantitative high-throughput screening tests each substance at several concentrations.

A further experiment deals with HEK293. The experiment can be described thus: Cytotoxic Profiling of Annotated Libraries Using Quantitative High-Throughput Screening (AID 1296008). For max response: % is set by controls: 0 for no effect and ±100 for the full control effect. Note: nearly all actives have a fitted effect of over 60% in size. Note: potency is the fitted concentration of half-maximal effect. Conditions: Five cell lines viability, CellTiter-Glo ATP luminescence, 48-72 h; max response: stronger effect = lower value. The procedure, abridged: as §1
Experiment [4] concerns NIH3T3. The experiment in a line: qHTS assay to identify novel small-molecules to repurpose for Merkel cell carcinoma treatment (AID 1296009). Note: nearly all actives have a fitted effect of over 60% in size. Note: potency is the fitted concentration of half-maximal effect. The note with it: MCC and control cell lines, CellTiter-Glo viability, 72 h; at 44.8 µM (top of the series) unless noted. The procedure, abridged: as §2

“And” between values parts separate entries of the source, which are not always exact repeats. Identical values can stand only once. Records with an inconclusive call do not appear. A number with no mark means an inactive call. The source made the active and inactive calls. Calls come from the whole dose curve; as a rule, active = well fitted curve in the direction sought with a large enough effect; inconclusive = small, poorly fitted or top-dose-only effect, or another doubt; inactive = no such curve, though single readings can be large; an effect the other way counts as inactive or inconclusive.

Turning to `O=c1cc(-c2ccc(O)cc2)oc2cc(O)cc(O)c12`, the max response is -23.1% with CRL-7250, -20% in the experiment on HaCat [1], 3.99% in the experiment with KB-3-1 and -14.4% in the experiment on NIH3T3 [2]. Besides, the Potency result in the experiment with MCC-13 and with MCC-26 was “inactive” each time. In addition, the Potency in the experiment with MKL-1 was 2350 nM (active); in the experiment with MKL-2, 1660 nM (active); in the experiment on WaGa, 2090 nM (active).
Regarding `O=C1c2c(O)cc(O)cc2O[C@H](c2cc(O)c(O)c(O)c2)[C@H]1O`, the max response with CRL-7250 is 1.37%; in the experiment with HaCat [1] it was -8.4%; in the experiment with KB-3-1 it was 4.36%; in the experiment on NIH3T3 [2], 4.33%. The Potency entry with MCC-13, in the experiment with MCC-26 and in the experiment on UISO was “inactive” each time. The Potency with WaGa is 2350 nM (active).
In the case of `C=C1C(=O)OC2C=C(C)CCC=C(C)CCC12` (stereo not drawn), the max response with CRL-7250 is 0.517%; with KB-3-1 it was 2.36%; in the experiment with NIH3T3 [2] it was 0.3%. In addition, the call with HaCat [1] and in the experiment with HACAT [3] was inactive. For the same molecule, the Potency entry in the experiment on MCC-13, with MCC-26, in the experiment with MKL-1 and in the experiment on UISO was “inactive” each time.
As to `CS(=O)(=O)N(Cc1ccco1)CC(O)Cn1c2ccccc2c2ccccc21` (stereo not drawn), the max response with CRL-7250 was -10% and -6.7%; with HaCat [1], -8.74%; in the experiment with KB-3-1, -4.93% and 3.15%; in the experiment with NIH3T3 [2], -17.4% and 0.438%. For the same molecule, the molecule was called inactive with HaCat [1] and in the experiment on HACAT [3]. Besides, the Potency entry in the experiment with MCC-13, in the experiment on MCC-26, in the experiment with MKL-1, with MKL-2, with WaGa and with C33A was “inactive” throughout. The Potency entry in the experiment on CAOV3 and in the experiment with CASKI was “inactive” each time.
Regarding `CCCCC1C(=O)N(c2ccccc2)N(c2ccccc2)C1=O`, the Potency result with TAB113, with MCC-13, with MKL-1, in the experiment on MKL-2, in the experiment on UISO and in the experiment on WaGa was “inactive” throughout. For the same molecule, the Potency result with C33A, with CAOV3 and in the experiment with CASKI was “inactive” each time. The max response was -3.59% with CRL-7250; -4.56% with HaCat [1]; 0.189% and 30.8% with KB-3-1; -4.9% in the experiment with NIH3T3 [2].
Regarding `O=C(NCc1ccncc1)C12C[C@H]3C[C@@H](C1)CC(c1ccc(Cl)cc1)(C3)C2`, the max response in the experiment on CRL-7250 was -10.8%. Also, the Potency with HEK293 was 10.5 µM (active). Moreover, the Potency result with MCC-13 and with MKL-2 was “inactive” throughout.
On to `O=C(O)C=Cc1ccc(O)c(O)c1`, for which the max response in the experiment with CRL-7250 is -10.7%; in the experiment with HaCat [1], -23.4%; in the experiment on KB-3-1, 6.69%; in the experiment on NIH3T3 [2], -24.2%.
For `O=C1C(Cl)=C(NCCN2CCOCC2)C(=O)c2ncccc21`, the Potency with CRL-7250 was 9350 nM (active); in the experiment with HEK293, 13.2 µM (active); in the experiment with KB-3-1, 20900 nM (active); in the experiment with NIH3T3 [2] it was 2640 nM (active); with MCC-13, 16600 nM (active); in the experiment on MKL-1, 1320 nM (active). Moreover, the Potency with MKL-2 is 2960 nM (active); in the experiment on UISO, 8330 nM (active).
For the molecule `COc1cc(O)c2c(c1)C(=O)c1cc(C)cc(O)c1C2=O`, the call with CRL-7250 was inactive. Also, the max response is -5.67% in the experiment with HaCat [1] and -1.03% with KB-3-1. Further, the Potency result in the experiment on MCC-13, with MCC-26, with MKL-1, with MKL-2, with UISO and in the experiment on WaGa was “inactive” in each case. Besides, in the experiment on NIH3T3 [4], the outcome is “inactive [at 17.4 µM]”.
For `NS(=O)(=O)c1cccc2c1C(=O)c1cccc(O)c1C2=O`, the Potency in the experiment with CRL-7250 was 526 nM (active); in the experiment with HEK293 it was 16.6 µM (active); in the experiment with NIH3T3 [2], 935 nM (active); with MCC-26, 833 nM (active); with MKL-1, 132 nM (active); in the experiment with MKL-2, 264 nM (active). The Potency with UISO was 662 nM (active); in the experiment on WaGa, 132 nM (active).
As for `CC[C@H]1OC(=O)[C@H](C)C(=O)[C@H](C)[C@@H](O[C@H]2O[C@H](C)C[C@H](N(C)C)[C@@H]2O)[C@](C)(OC)C[C@@H](C)C(=O)[C@H](C)[C@H]2N(CCCCn3cnc(-c4cccnc4)c3)C(=O)O[C@]12C`, the max response in the experiment on CRL-7250 is -7.01%; in the experiment on HaCat [1] it was -0.424%; in the experiment on KB-3-1 it was 2.84%; with NIH3T3 [2], -10.2%. Moreover, the Potency result in the experiment on MCC-13, in the experiment on MCC-26, with MKL-1, in the experiment with MKL-2, with UISO and with WaGa was “inactive” throughout.
For the molecule `N#CC1(c2ccc(NC(=O)c3cccnc3NCc3ccncc3)cc2)CCCC1`, the max response in the experiment with CRL-7250 was -26.7%; in the experiment with KB-3-1 it was -11.6%; in the experiment with NIH3T3 [2] it was -15.9%. The outcome in the experiment on HaCat [1] and in the experiment with HACAT [3] was inactive. For the same molecule, the Potency entry in the experiment with MCC-13, in the experiment on MCC-26, in the experiment on MKL-1, in the experiment on MKL-2, in the experiment with UISO and in the experiment with WaGa was “inactive” in each case.
Take `N[C@@]1(C(=O)O)CS(=O)(=O)[C@H]2[C@H](C(=O)O)[C@H]21`: the max response in the experiment with CRL-7250 was -30.1%; with KB-3-1 it was -18.8%; with NIH3T3 [2] it was -12.5%. Moreover, the molecule was called inactive in the experiment on HaCat [1] and with HACAT [3]. In addition, the Potency entry in the experiment on MCC-13, with MCC-26, in the experiment on MKL-1, in the experiment with MKL-2, with UISO and in the experiment on WaGa was “inactive” each time.
`O=c1cc(-c2ccccc2)oc2cc(O)cc(O)c12`: the max response in the experiment with CRL-7250 is -20.5%. The Potency with HEK293 was 8.33 µM (active). For the same molecule, the Potency entry in the experiment on MCC-13, in the experiment with MCC-26, with MKL-1, with MKL-2, in the experiment on UISO and in the experiment with WaGa was “inactive” in each case.
In the case of `CN(C)Cc1cccc(N=C(c2ccccc2)c2c(O)[nH]c3cc(C(=O)N(C)C)ccc23)c1`, the Potency with CRL-7250 is 20900 nM (active); in the experiment on NIH3T3 [2] it was 13200 nM (active). In addition, the max response in the experiment on HaCat [1] is -49.2%; with KB-3-1 it was -15%. Moreover, the Potency entry in the experiment on MCC-13, in the experiment on MKL-1 and in the experiment with WaGa was “inactive” each time.
As for `C=C1C(=O)[C@@]23C(CC[C@@H]1[C@H]2O)[C@@]12CO[C@]3(O)[C@@H](O)[C@@H]1C(C)(C)CC[C@@H]2O` (stereo partly drawn), the Potency in the experiment on CRL-7250 was 18400 nM (active); in the experiment with HEK293, 13.2 µM (active) and 8.2 µM (active); in the experiment with NIH3T3 [2], 18700 nM (active); in the experiment with MCC-13, 16600 nM (active); in the experiment with MKL-1, 1180 nM (active); in the experiment with MKL-2, 935 nM (active). In addition, the Potency in the experiment on UISO was 14800 nM (active); with WaGa, 833 nM (active); with C33A, 28200 nM (active).
